Results: PubChem BioAssay (Tox21)
Where “and” joins values, the source holds several entries; their conditions need not be identical. Identical values can stand only once. Values without a mark were called inactive. Inconclusive results are not listed. A call without a number means that no potency is given here. Calls of active or inactive are those of the source. Unless noted, the call rests on the fitted dose curve; in most records, active means well fitted curve in the direction sought with a large enough effect in the repeat runs; inconclusive means weak or mixed curves; inactive means no such curve, though single readings can be large; an effect the other way counts as inactive or inconclusive.

Legend:
[1] = qHTS assay for small molecule agonists of the p53 signaling pathway - cell viability (AID 651633; calls by dose curve; further: nearly all actives have a fitted effect of over 30% in size; further: potency means the concentration at half of the fitted maximal effect)
Procedure, shortened: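 p53RE-bla cells, seeded at 4,000 per well and rested 5 h at 37 C/5% CO2, received compounds in DMSO for 16 h at 37 C. CellTiter-Glo was then added, and luminescence was read after 30 min at room temperature to gauge cytotoxicity.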

[2] = qHTS assay for small molecules that induce genotoxicity in human embryonic kidney cells expressing luciferase-tagged ATAD5 - cell viability (AID 651634; calls by dose curve; further: nearly all actives have a fitted effect of over 25% in size; further: potency means the concentration at half of the fitted maximal effect)
Procedure, shortened: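 Cells (HEK293T, luciferase-tagged ATAD5) are seeded at 2,000 per well, dosed with compound or DMSO vehicle, and incubated 15.5 hr at 37C and 5% CO2. CellTiter-Fluor is added for 30 min before fluorescence is measured.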

[3] = qHTS assay for small molecule disruptors of the mitochondrial membrane potential - cell viability (AID 720634; calls by dose curve; further: nearly all actives have a fitted effect of over 20% in size; further: potency means the concentration at half of the fitted maximal effect)
Procedure, shortened: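 Cytotoxicity was measured by ATP quantitation in HepG2 wells that had first been treated with compound for 1 hr and stained with m-MPI dye; CellTiter-Glo incubation was 30 min at room temperature.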

[4] = qHTS assay for small molecule disruptors of the mitochondrial membrane potential (AID 720635); further: potency means the concentration at half of the fitted maximal effect
Procedure, shortened: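 HepG2 cells (2,000/well) attached overnight at 37C, then took compound for 1 hr at 37C, 5% CO2. Mito-MPS dye was added for 30 min; fluorescence was read at 490/535 nm (monomers) and 540/590 nm (aggregates).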

[5] = qHTS assay to test for compound auto fluorescence at 590 nm (red) in HepG2 cells (AID 720674)
Procedure, shortened: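 Compound auto-fluorescence is scored relative to Rose Bengal sodium, measured at 540/590 nm in live HepG2 cultures after 1 hr compound contact (37 C, 5% CO2).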

[6] = qHTS assay to test for compound auto fluorescence at 460 nm (blue) in HEK293 cells (AID 720678)
Procedure, shortened: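 HEK293 cells (2,000/well, medium with 10% dialyzed FBS) attached 4-5 hr, then exposed to compound overnight at 37C, 5% CO2. Blue fluorescence read at 405/460 nm, with triamterene as reference fluorophore.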

[7] = qHTS assay to test for compound auto fluorescence at 590 nm (red) in HEK293 cells (AID 720679)
Procedure, shortened: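 HEK293 cells (2,000/well, 10% dialyzed FBS) attached 4-5 hr, then dosed with compound or DMSO and incubated overnight at 37C, 5% CO2. Red fluorescence read at 540/590 nm, Rose Bengal sodium as reference fluorophore.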

[8] = qHTS assay for small molecules that induce genotoxicity in human embryonic kidney cells expressing luciferase-tagged ATAD5 (AID 651632); further: nearly all actives have a fitted effect of over 15% in size; further: potency means the concentration at half of the fitted maximal effect
Procedure, shortened: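 Cells were seeded at 2,000 per well, dosed with compound, and incubated 16 hr at 37C in 5% CO2. Luciferase activity was then quantified after a 30 min room-temperature incubation with Amplite.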

[9] = qHTS assay to test for compound auto fluorescence at 535 nm (green) in HepG2 cells (AID 720675)

## CCCOCC(=Nc1ccc(Cl)cc1C(F)(F)F)n1ccnc1
[1]
  Potency: 24.3 µM (active)
[2]
  Potency: 61.1 µM (active)
[3]
  Potency: 30.6 µM (active)
[4]
  Potency: 6.11 µM (active)
[5]
  outcome: inactive
[6]
  Potency: inactive
[7]
  outcome: inactive

## COc1ccc(OC)c(CC(C)N)c1 (stereo not given)
[8]
  Potency: inactive
[3]
  Potency: inactive
[4]
  Potency: inactive
[5]
  outcome: inactive
[9]
  outcome: inactive
[7]
  outcome: inactive

## CCCCCCCCCCCCCC[P+](CCCCCC)(CCCCCC)CCCCCC (tested in a mixture with another compound)
[1]
  Potency: 15.4 µM (active)
[2]
  Potency: 21.7 µM (active)
[3]
  Potency: 24.3 µM (active)
[4]
  Potency: 0.243 µM (active)
[5]
  outcome: inactive
[7]
  outcome: inactive

## O=C(Nc1ccc2[nH]ccc2c1)c1cc2cc(F)ccc2n1Cc1cccc(F)c1
[8]
  Potency: inactive
[4]
  Potency: 0.686 µM (active)
[5]
  outcome: inactive
[9]
  outcome: inactive
[6]
  Potency: inactive
[7]
  outcome: inactive

## [Hg+2].[I-].[I-]
[1]
  Potency: 61.1 µM (active)
[2]
  Potency: 61.1 µM (active)
[3]
  Potency: 48.6 µM (active)
[4]
  Potency: 17.2 µM (active)
[5]
  outcome: inactive
[9]
  outcome: inactive
[6]
  Potency: inactive
[7]
  outcome: inactive

## C[C@]12Cc3nonc3C[C@@H]1CC[C@@H]1[C@@H]2CC[C@@]2(C)[C@H]1CC[C@]2(C)O
[8]
  Potency: inactive
[1]
  Potency: 29.8 µM (active)
[5]
  outcome: inactive
[6]
  Potency: inactive
[7]
  outcome: inactive

## S=C(SSC(=S)N1CCCCC1)N1CCCCC1
[8]
  Potency: 29.8 µM (active)
[2]
  Potency: inactive
[3]
  Potency: inactive
[4]
  Potency: inactive
[5]
  outcome: inactive
[9]
  outcome: inactive
[6]
  Potency: inactive
[7]
  outcome: inactive

## Clc1ccc(CCC(Cn2ccnc2)Sc2c(Cl)cccc2Cl)cc1 (stereo not given)
[8]
  Potency: inactive
[3]
  Potency: inactive
[5]
  fluorescence, relative to Rose Bengal: -0.283% [at 18.6 µM]
[9]
  fluorescence, % of fluorescein control: -0.0029% [at 18.6 µM]
[7]
  fluorescence, % of fluorescent control: 0.0698% [at 18.6 µM]

## Fc1ccc(Oc2ccnc3cc(Cl)cc(Cl)c23)cc1
[8]
  Potency: inactive
[4]
  Potency: 30.6 µM (active)
[5]
  outcome: inactive
[6]
  Potency: inactive
[7]
  outcome: inactive

## Oc1cc(Cl)c(Cl)c(Cl)c1
[8]
  Potency: inactive
[4]
  Potency: 2.31 µM (active)
[5]
  outcome: inactive
[9]
  outcome: inactive
[7]
  outcome: inactive

## ClC1=C(Cl)[C@]2(Cl)[C@H]3[C@H]([C@H]4C=C[C@H]3C4)[C@@]1(Cl)C2(Cl)Cl
[8]
  Potency: inactive
[2]
  Potency: inactive
[4]
  Potency: 43.3 µM (active)
[5]
  outcome: inactive
[9]
  outcome: inactive
[6]
  Potency: inactive
[7]
  outcome: inactive

## O=[N+]([O-])c1cc([N+](=O)[O-])c2ccccc2c1
[1]
  Potency: inactive
[2]
  Potency: inactive
[4]
  Potency: 10.9 µM (active)
[5]
  outcome: inactive
[9]
  outcome: inactive
[6]
  Potency: inactive
[7]
  outcome: inactive

## C=CCC1=C(C)C(OC(=O)C2C(C=C(C)C)C2(C)C)CC1=O (stereo not given)
[1]
  Potency: 64.8 µM (active)
[2]
  Potency: inactive
[3]
  Potency: 11.5 µM (active)
[4]
  Potency: 5.78 µM (active)
[5]
  outcome: inactive
[9]
  outcome: inactive
[6]
  Potency: inactive
[7]
  outcome: inactive

## CN(C)C(=S)[S-].CN(C)C(=S)[S-].[Cu+2]
[1]
  Potency: inactive
[2]
  Potency: 0.836 µM (active)
[3]
  Potency: inactive
[4]
  Potency: 0.592 µM (active)
[5]
  fluorescence, relative to Rose Bengal: 0.166% [at 18.6 µM]
[6]
  fluorescence, % of triamterene: -0.0228% [at 18.6 µM]
[7]
  fluorescence, % of fluorescent control: 0.0936% [at 18.6 µM]

## CC(C)OC(=O)C(O)(c1ccc(Cl)cc1)c1ccc(Cl)cc1
[8]
  Potency: inactive
[4]
  Potency: 24.3 µM (active)
[5]
  outcome: inactive
[9]
  outcome: inactive
[6]
  Potency: inactive
[7]
  outcome: inactive

## CN(C)C(=S)S
[1]
  Potency: inactive
[2]
  Potency: inactive
[3]
  Potency: inactive
[4]
  Potency: inactive
[5]
  outcome: inactive
[9]
  outcome: inactive
[7]
  outcome: inactive

## CCCCCCCCCCCCBr
[8]
  Potency: inactive
[2]
  Potency: inactive
[4]
  Potency: 27.3 µM (active)
[5]
  outcome: inactive
[9]
  outcome: inactive
[6]
  Potency: inactive
[7]
  outcome: inactive

## Oc1ccc(C(=C(Cl)Cl)c2ccc(O)cc2)cc1
[8]
  Potency: inactive
[2]
  Potency: inactive
[4]
  Potency: 17.2 µM (active)
[5]
  outcome: inactive
[9]
  outcome: inactive
[6]
  Potency: inactive
[7]
  outcome: inactive

## CCCCCCCCCCCCCCCCCCn1cc[n+](C)c1
[8]
  Potency: inactive
[2]
  Potency: inactive
[4]
  Potency: 9.63 µM (active)
[5]
  outcome: inactive
[6]
  Potency: inactive
[7]
  outcome: inactive

## CCCCCCCCc1ccc(O)cc1
[1]
  Potency: 12.3 µM (active)
[2]
  Potency: inactive
[3]
  Potency: 15.4 µM (active)
[4]
  Potency: 4.89 µM (active)
[5]
  outcome: inactive
[6]
  Potency: inactive
[7]
  outcome: inactive

## CCCCCCCCCCCCCCCC[N+](C)(C)C
[8]
  Potency: inactive
[2]
  Potency: inactive
[3]
  Potency: inactive
[4]
  Potency: 13.3 µM (active) and 10.5 µM (active) and 27.3 µM (active)
[5]
  outcome: inactive
[9]
  outcome: inactive
[6]
  Potency: inactive
[7]
  outcome: inactive

## Oc1ccc(C2(c3ccc(O)cc3)CCCCC2)cc1
[8]
  Potency: inactive
[2]
  Potency: inactive
[3]
  Potency: inactive
[4]
  Potency: 16.3 µM (active)
[5]
  outcome: inactive
[9]
  outcome: inactive
[6]
  Potency: inactive
[7]
  outcome: inactive

## O=C(CCl)Nc1ccccc1
[8]
  Potency: inactive
[2]
  Potency: 48.6 µM (active)
[3]
  Potency: inactive
[5]
  outcome: inactive
[9]
  outcome: inactive
[7]
  outcome: inactive

## O=[N+]([O-])c1cc(C(F)(F)F)c(Cl)c([N+](=O)[O-])c1Cl
[1]
  Potency: 27.3 µM (active)
[2]
  Potency: 24.3 µM (active)
[3]
  Potency: 15.4 µM (active)
[4]
  Potency: 13.7 µM (active)
[5]
  outcome: inactive
[6]
  Potency: inactive
[7]
  outcome: inactive

## Cc1c(Cl)c(=O)oc2cc(OP(=O)(OCCCl)OCCCl)ccc12
[1]
  Potency: inactive
[2]
  Potency: inactive
[3]
  Potency: inactive
[5]
  outcome: inactive
[9]
  outcome: inactive
[7]
  outcome: inactive

## O=C/C(Cl)=C(/Cl)C(=O)O
[1]
  Potency: inactive
[2]
  Potency: inactive
[3]
  Potency: 61.1 µM (active)
[4]
  Potency: 24.3 µM (active) and 38.6 µM (active)
[5]
  outcome: inactive
[6]
  Potency: inactive
[7]
  outcome: inactive

## CCOP(=S)(OCC)OC(Cl)C(Cl)(Cl)Cl (stereo not given)
[8]
  Potency: inactive
[2]
  Potency: inactive
[4]
  Potency: 61.1 µM (active)
[5]
  outcome: inactive
[9]
  outcome: inactive
[7]
  outcome: inactive

## CC(C)(C)c1cc([N+](=O)[O-])cc(C(C)(C)C)c1O
[1]
  Potency: 48.6 µM (active)
[2]
  Potency: 13.7 µM (active)
[4]
  Potency: 0.122 µM (active)
[5]
  outcome: inactive
[9]
  outcome: inactive
[6]
  Potency: inactive
[7]
  outcome: inactive

## N#CC(Cl)Cl
[1]
  Potency: inactive
[2]
  Potency: inactive
[3]
  Potency: inactive
[5]
  outcome: inactive
[9]
  outcome: inactive
[7]
  outcome: inactive

## Cc1cc(N=Nc2ccccc2C)ccc1N
[8]
  Potency: 6.11 µM (active) and 6.86 µM (active)
[2]
  Potency: 48.6 µM (active)
[3]
  Potency: 19.3 µM (active) and 15.4 µM (active)
[4]
  Potency: 15.4 µM (active) and 30.6 µM (active)
[5]
  outcome: inactive
[9]
  outcome: inactive
[6]
  Potency: inactive
[7]
  outcome: inactive

## OC(c1ccc(Cl)cc1)(c1ccc(Cl)cc1)C(Cl)(Cl)Cl
[1]
  Potency: 61.1 µM (active)
[4]
  Potency: 6.11 µM (active)
[5]
  outcome: inactive
[9]
  outcome: inactive
[6]
  Potency: inactive
[7]
  outcome: inactive
